Compounds with a hit are over-represented: about 17% of the library has one in this group of screens.
TDP1 block = blocks human tyrosyl-DNA phosphodiesterase 1; AID 485290; Q9NUW8; 350,000 tested, 0.28% active; Potency, µM (titrated, usually from 130 µM), for inactives: top-dose activity change, negative = inhibition, most hits filed as inhibitors; recombinant TDP1, AlphaScreen DNA substrate cleavage; note: % is set by controls: 0 for no effect and ±100 for the full control effect; nearly all actives have a fitted effect of over 40% in size
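Here, a 5' biotin and 3' phosphotyrosine-FITC DNA oligonucleotide reports Tdp1 activity: intact substrate bridges AlphaScreen beads, while cleavage leaves a 3' phosphate and drops signal. All incubations at room temperature.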
DT40 TDP1 CPT = DT40-hTDP1 cell growth loss with CPT | Potency, µM (titrated, usually from 46.2 µM), for inactives: top-dose activity change, negative = growth inhibition, hits mostly inhibitors | 420,000 tested, 12% active | chicken DT40 Tdp1-/-;hTDP1 cells + 20 nM CPT, ATP luminescence, 48 h; note: % is set by controls: 0 for no effect and ±100 for the full control effect; nearly all actives have a fitted effect of over 55% in size
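Cell growth measured by CellTiter-Glo luminescence after a minimum 48 h, 37 C compound exposure with 20 nM CPT in Tdp1-knockout DT40 cells stably expressing hTDP1, seeded 400/well; qHTS titration format.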
DT40 TDP1 no CPT = qHTS for Inhibitors of human tyrosyl-DNA phosphodiesterase 1 (TDP1): qHTS in cells in absence of CPT | DT40 Tdp1-/- hTDP1 cells, no CPT, ATP luminescence, 48 h | Potency, µM (highest dose often 46.2 µM), for inactives: at the top dose activity change, negative = growth inhibition, actives largely listed as inhibitors | 420,000 tested, 15% active; note: % is set by controls: 0 for no effect and ±100 for the full control effect; nearly all actives have a fitted effect of over 55% in size
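Compound effects on proliferation are scored in DT40 Tdp1-/-;hTDP1 cells in the absence of CPT. ATP levels (CellTiter-Glo luminescence) are recorded after a ≥48 hr, 37 °C incubation.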
ClpP mod = qHTS Assay for Activators of ClpP. ATP-dependent Clp protease proteolytic subunit (Bacillus subtilis (strain 168)), P80244. purified B. subtilis ClpP, FRET peptide cleavage, 20 min. Potency, µM (top dose mostly 57.5 µM), for inactives: at the highest dose activity change, negative = active. 340,000 tested, 1.9% active. AID 651965, 2013; active = well fitted falling curve with a large enough effect; inconclusive = small, poorly fitted or top-dose-only effect; inactive = no such curve, though single readings can be large or run the other way; note: the source files actives as falling curves though it sought activators and does not explain the sign; nearly all actives have a fitted effect of over 65% in size
Target sequence (P80244 whole entry, looked up): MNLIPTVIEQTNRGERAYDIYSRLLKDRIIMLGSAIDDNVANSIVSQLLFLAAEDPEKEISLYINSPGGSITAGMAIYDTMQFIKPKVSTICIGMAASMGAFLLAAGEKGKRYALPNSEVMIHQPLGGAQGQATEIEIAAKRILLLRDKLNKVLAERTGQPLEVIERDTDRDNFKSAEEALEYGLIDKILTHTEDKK
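Purified B. subtilis ClpP, 10 microg/mL final in Tris/HCl pH8 with KCl, BSA, glycerol and Tween-20, cleaved an Abz/nitrotyrosine-quenched decapeptide. Fluorescence (ex 320, em 430) was read at 0 and 20 min at room temperature. Delta was normalized to 5.8 microM ADEP and DMSO/no-enzyme controls.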
Starred values were filed as active, the others as inactive; u = inconclusive; x = no result shown; ! = a repeat was not active. Unless noted, calls come from the whole dose curve; as a rule, active = well fitted curve in the direction sought with a large enough effect; inconclusive = small, poorly fitted or top-dose-only effect, or another doubt; inactive = no such curve, though single readings can be large; an effect the other way counts as inactive or inconclusive. Potency is the fitted concentration of half-maximal effect.

SMILES	TDP1 block	DT40 TDP1 CPT	DT40 TDP1 no CPT	ClpP mod
c1coc(-c2nc(N=C3N=c4ccccc4=N3)[nH]c2-c2ccco2)c1	x	-27%	u	-2%
CC1CCN(S(=O)(=O)c2ccc3c(ccc(=O)n3CC(=O)NCc3ccc(Cl)cc3)c2)CC1	-1%	u	u	-8%
O=C(CCl)NC(Cc1ccccc1)c1ccccc1 (stereo not given)	2%	15µM*	23µM*	x
Cn1c(SCC(=O)NC2CCCC2)nnc1-c1ccccn1	2%	12%	16%	-2%
CC(Sc1nnc(Nc2ccccc2)s1)C(=O)Nc1nc(-c2ccccc2)cs1 (stereo not given)	-5%	u	u	-3%
CC(=O)c1ccc(OCc2cc(C(=O)N(C)Cc3ncc(C)[nH]3)no2)cc1	3%	9%	11%	2%
CCN(CC)c1nn2c(=O)c(C(=O)NCCc3ccccc3C)cnc2s1	6%	16µM*	u	4µM*
Cn1c(SCC(=O)Nc2ccc3nc(SCC(=O)N4CCCC4)sc3c2)nnc1-c1ccccc1	50µM*	-11%	u	-6%
CCC(Sc1nnc2c3ccccc3n(C)c2n1)C(=O)Nc1nnc(C(C)C)s1 (stereo not given)	-2%	u	-30%	3%
Cc1c(-c2ccc(Br)cc2)[n+](=O)c2c(n1[O-])CCCC2	-1%	-12%	15%	-1%
COc1ccc(C(=O)N/N=C/c2ccc3cccc(OCc4ccccc4)c3n2)cc1	3%	u	8.2µM*	3.2µM*
CC(NCCN(C)C)C1CCC2C3CCc4cc(O)ccc4C3CCC12C (stereo not given)	x	u	1.6µM*	-2%
CCCN(CCC)CC(O)Cn1cc(/C=C/C(=O)c2ccc(OC)cc2)c2ccccc21 (stereo not given)	0%	u	5.2µM*	-10%
COc1ccccc1N1CCN(C2CCCCC2NS(=O)(=O)c2ccccc2)CC1 (stereo not given)	7%	21µM*	16µM*	0%
COc1ccc(O)c(/C=N/NC(=O)c2c(C)nnn2-c2nonc2N)c1	u	18µM*	8.2µM*	x
O=C(N1CCOCC1)N1c2ccccc2Sc2ccccc21	5%	u	23µM*	-2%
Cn1c(=O)c2c(nc(C(O)c3ccccc3)n2C)n(C)c1=O (stereo not given)	x	-7%	-5%	-3%
CCOc1ccccc1N(CC(=O)NCCSCc1ccco1)S(=O)(=O)c1ccccc1	4%	u	u	1%
N=c1c2c(n(Cc3ccc(Br)cc3)c3c1CCC3)CCCC2	1%	0.92µM*	0.52µM*	0%
COCC1CCCN(C(=O)c2ccc3oc(Cc4ccc(Cl)cc4)nc3c2)C1 (stereo not given)	1%	23µM*	8.2µM*	-1%
Cc1cc(C)c2oc(C(=O)Nc3ccc(S(=O)(=O)N4CCC(C)CC4)cc3)cc(=O)c2c1	0%	10µM*	7.3µM*	-2%
O=C(NCC(c1ccccc1)c1ccccc1)c1nn(-c2ccccc2F)nc1CO	2%	-17%	u	53%
CCCCN(CC)CCNC(=O)c1cc2c(=O)[nH]c3ccccc3c2n1C	-3%	15µM*!	16µM*!	4%
OC(c1ccc2c(c1)CN(Cc1cccn1-c1ncccn1)CCO2)C1CCCCC1 (stereo not given)	x	7%	-23%	x
Clc1ccccc1CSc1nc2ccncc2[nH]1	6%	u	23µM*	-2%
SMILES	TDP1 block	DT40 TDP1 CPT	DT40 TDP1 no CPT	ClpP mod
COc1ccc(/C=N/NC(=O)c2cc3c(OC)ccc(OC)c3[nH]2)cc1O	x	0.37µM*	0.21µM*	x
CCn1c(SCC(=O)c2ccc(C)cc2)nnc1-c1ccncc1	2%	-15%	-12%	0%
CCN1CCN(C(=O)c2cnn(-c3cccc(C)c3)c2C2CCN(C(=O)OC(C)(C)C)CC2)CC1	2%	21µM*	u	1%
c1ccc(P(c2ccccc2)c2cnc3ccccn23)cc1	4%	x	x	x
COc1cccc(C2CC(c3cccs3)=NN2C(=O)CSc2nc3ccccc3s2)c1OC (stereo not given)	-3%	15µM*	13µM*	28µM*
COCCCNC(=O)c1cccn2c(=O)c3cc4ccccc4cc3nc12	9%	18µM*	7.3µM*	-5%

From PubChem BioAssay
